Assay outcomes as filed in PubChem BioAssay.
697 NFkB inh – inhibitors of PMA/ionomycin-induced NF-kB reporter, 697 cells, primary screen, B-cell NF-kB inhibitor project, cell-based, luminescence, uHTS; hit rate 0.33% among 330,000; 697 B-cell NF-kB luciferase reporter, 16 h; inhibition, % at 4 µM; in the data active = inhibition above about 35%
Beta apoptosis – inhibitors of cytokine-induced beta cell apoptosis, primary screen, luminescence. AID 435005, 2010. INS-1E cytokine-induced death, ATP luminescence, 48 h; percent of positive-control rescue, neutral wells zero. hit rate 0.8% among 300,000. protection from apoptosis, % (test concentration not listed);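 active = Every replicate reaches about 75%, or at least half do and their mean reaches it too, limit read from the data; inconclusive = At least half of replicates reach the limit but their mean does not; inactive = Under half of replicates reach the limit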;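 also: 0% = cytokine-treated negative control wells and 100% = positive control rescue; higher means more ATP so stronger rescue from cytokine killing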
NTR1 ag – agonists of human NTR1, primary screen, imaging, U2OS cells, beta-arrestin-GFP, high content | activation, % at 20 µM | NTR1-U2OS beta-arrestin-GFP spot imaging, agonist mode | hit rate 0.17% among 330,000 | AID 493036, 2011;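 active = activation at or above 40% of the spot to cytoplasm intensity ratio, with at least 20 cells analyzed; inconclusive = wells under 20 cells, flagged as cytotoxic or low count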;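 also: 0% = DMSO without peptide and 100% = 100 nM NTR1 peptide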
Target sequence (P30989 whole entry, looked up): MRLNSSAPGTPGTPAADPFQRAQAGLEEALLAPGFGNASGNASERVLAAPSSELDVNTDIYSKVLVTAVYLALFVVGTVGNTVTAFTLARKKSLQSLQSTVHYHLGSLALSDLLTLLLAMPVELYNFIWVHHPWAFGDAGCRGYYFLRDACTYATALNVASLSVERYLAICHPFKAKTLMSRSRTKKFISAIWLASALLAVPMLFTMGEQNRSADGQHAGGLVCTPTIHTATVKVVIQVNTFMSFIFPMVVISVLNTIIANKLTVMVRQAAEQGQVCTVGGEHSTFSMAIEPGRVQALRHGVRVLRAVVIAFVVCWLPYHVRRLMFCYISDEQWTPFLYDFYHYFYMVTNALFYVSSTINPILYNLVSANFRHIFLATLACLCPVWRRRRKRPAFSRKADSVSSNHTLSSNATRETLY
Jurkat NFkB inh – inhibitors of induced NF-kB luciferase reporter, primary screen, TCR NF-kB activation inhibitor project, cell-based, luminescence, uHTS; inhibition, % at 4 µM; hit rate 0.53% among 330,000; Jurkat, PMA/ionomycin-induced NF-kB luciferase reporter; AID 435003, 2010; in the data active = inhibition above about 50%
A1 inh – caspase 3/7 activation in MEF A1-2A-BIM cells, primary screen, A1 inhibitor project, cell-based, luminescence, HTS. Caspase-Glo 3/7 luminescence, 3 h; percent of clofoctol response, vehicle zero. caspase activation, % (concentration not given with the values). hit rate 0.066% among 330,000;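 active = over half of replicate activation scores above 10%, or exactly half above 10 with the replicate mean above 10; inconclusive = replicate mean below 10 yet half the replicates above 10; inactive = over half of replicates below 10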
Mdm2-MdmX inh – inhibitors of human Mdm2-MdmX association, primary screen, cell-based, luminescence, split luciferase, SaOS-2, uHTS. hit rate 3% among 330,000. SaOS-2 split-luciferase Mdm2/MdmX complementation. inhibition, % at 8 µM;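 active = inhibition of at least 50% at 8 µM in the primary screen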
Mdm2-MdmX conf – Mdm2-MdmX complex disruptors, retested hits, confirmation, luminescence, single concentration; shares compounds with Mdm2-MdmX inh; Mdm2-MdmX binding, luminescent assay; inhibition, % at 8 µM; hit rate 55% among 10,000; AID 489028, 2010; in the data active = inhibition above about 40%
FLuc counter – full-length luciferase signal inhibition, confirmation, counter-screen for Mdm2/MdmX interaction inhibitor project, cell-based, single concentration, SaOS-2; shares compounds with Mdm2-MdmX inh; hit rate 77% among 6,200; inhibition, % at 8 µM; SaOS-2 full-length luciferase counterscreen, luminescence;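 active = mean inhibition at 8 µM reaching about 37%, which flags the compound as non-specific, limit read from the data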;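 also: p53-null SaOS-2 cells with luciferase driven by a doxycycline-inducible promoter; compound on cells about two nights before reading with doxycycline added after day one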
Active calls of the source: *; ? = inconclusive; / = no result shown. Hits are enriched below; roughly 3.8% of the tested compounds scored in any of these assays.

SMILES	697 NFkB inh	Beta apoptosis	NTR1 ag	Jurkat NFkB inh	A1 inh	Mdm2-MdmX inh	Mdm2-MdmX conf	FLuc counter
Cc1cccc(NC(=O)Nc2ccc(Oc3c(F)c(F)c(F)c(F)c3F)cc2)c1	-5	14	-1	-11	0	41	/	/
Cc1ccc(-n2nc3c([n+]2[O-])CCc2c-3no[n+]2[O-])cc1	-20	30	2	42	0	53*	11	/
FC(F)(F)c1cccc(NC(=S)NNC(=S)Nc2ccc(Cl)cc2)c1	18	42	38	2	-1	80*	26	/
Cc1cc(NC(=O)CSc2nc(-c3cccs3)nc3ccccc23)no1	-33	43	2	50	0	45	/	/
COc1ccccc1NS(=O)(=O)c1cc(NC(=O)c2ccc(=O)[nH]c2)ccc1N1CCOCC1	-2	/	-2	6	0	-5	/	/
Cc1ccc(S(=O)(=O)N2CCCC2C(=O)NCc2ccccc2Cl)cc1 (centres undefined)	0	0	-1	5	0	3	/	/
CC1CCCC(NC(=O)c2cccc(S(=O)(=O)N3CCCCC3)c2)C1C (centres undefined)	11	4	0	10	2	6	/	/
Cc1ccccc1OCc1occc1C(=O)Nc1cccc(-n2cnnn2)c1	-49	15	6	45	0	59*	47*	47*
COc1ccc(NC(=O)c2nnn(CC(=O)Nc3ccc4c(c3)OCO4)c2N)c(OC)c1	-6	-7	0	-25	0	52*	-16	/
O=C(Nc1cccc(Cl)c1)c1cc(N=Nc2ccc([N+](=O)[O-])cc2Cl)ccc1O	-19	46	5	6	1	92*	97*	51*
Oc1ccccc1-c1nnc2n1CCCCC2	/	-2	/	/	0	/	/	/
C[C@]12c3[nH]c4cc(-c5ccco5)ccc4c3CCN1C(=O)[C@@H](CC(=O)NCc1ccco1)C[C@@H]2C(=O)N1CCCCC1	-18	/	7	/	/	31	/	/
Cc1ccc(CNC(=O)CCn2cc(-c3ccc(C)cc3)nc2CCN)cc1	7	-3	0	0	1	-2	/	/
C[C@H](CO)N1C[C@H](C)[C@H](CN(C)Cc2ccc(-c3ccccc3)cc2)Oc2ccc(NS(=O)(=O)c3ccccc3)cc2CC1=O	5	-5	13	16	3	85*	9	/
CC1CCN(C(=O)CCC(=O)Nc2nnc(C3CCCCC3)s2)CC1	-15	-12	1	-6	-1	6	/	/
CCCc1cc(=O)[nH]c2nnc(SCC(=O)Nc3cc(C)on3)n12	-39	0	0	-18	1	21	/	/
COc1cc(NC(=O)c2ccc(C)cc2)ccc1NC(=O)c1cc2ccccc2o1	-80	3	0	-16	0	57*	23	90*
CCN(CC(=O)Nc1c(F)cccc1F)C(=O)Cc1n[nH]c(=O)c2ccccc12	12	-5	-1	-4	-1	10	/	/
COc1ccc(S(=O)(=O)N2c3ccccc3OCC2C(C)(C)C)cc1 (centres undefined)	-14	/	2	4	0	58*	47*	45*
COc1cc(-c2nc3cnccn3c2Nc2ccc(C)cc2)ccc1O	-21	-24	3	-27	-4	69*	8	/
O=C(COc1ccc(Br)cc1)Nc1ccc(N2CCOCC2)cc1N1CCOCC1	-32	4	-2	33	-1	82*	8	/
CCc1nc(SCc2ccc(OCC(C)C)cc2)n[nH]1	-62	29	1	-30	-2	-27	/	/
COc1cc(NC(=O)c2ccc(C)cc2C)ccc1NC(=O)c1cc2ccccc2o1	-1	41	8	20	15*	84*	62*	39*
